The whole screen tested about 48,000 compounds, of which about 13,000 (27%) showed an effect of 50% or more. The list shows a part of the results.
system: Wolbachia pipientis; test: Anti-Wolbachia Cell-Based Screen; format: functional; design: scale not given: in the data most compounds retested in dose-response had high values; conditions: 5 µM

Structure (SMILES) | Percent Effect [%]
O=C(NCCNc1ncccn1)c1ccc(-c2ccco2)[nH]c1=O | 7.88
CSCCCN1CCn2nc(CNC(C)=O)cc2C1 | -21.5
CC(NC(=O)CCn1c(=O)oc2ccccc21)c1ccccn1 (configuration not stated) | 132.8
Cc1nc(CNCC2CN(C3CC3)CCO2)cs1 (configuration not stated) | 87.5
Cc1cc(=O)[nH]c(NCCNC(=O)C(c2ccc(F)cc2)N(C)C)n1 (configuration not stated) | 1.725
CN1CC2(CCCN(c3cnccn3)C2)OC1=O (configuration not stated) | 1.527
CCN(CC)c1ccc2ccc(C(=O)N(C)C)cn12 | -16.77
Cn1c(Cn2ccnc2)nnc1C1CCN(C(=O)c2cccnc2)CC1 | 92.17
Cc1ccccc1CC(C)(C)NC(=O)COc1cccc(C(N)=O)c1 | 8.164
CN(C)C(=O)C1CCCN1C(=O)c1ccc(Cn2ccnc2)o1 (configuration not stated) | -6.024
O=C(NCCNc1cnccn1)N1CCN(Cc2cccnc2)CC1 | 1.12
O=C1NC2(CCN(Cc3cccnc3)CC2)CC1c1ccncc1 (configuration not stated) | -17.77
CC(O)CN1CCN(C(=O)c2ccc(Cn3cccc3)cc2)CC1 (configuration not stated) | 3.366
Nc1nc(N)c2c(n1)OC1(CCN(C(=O)CC3CCCNC3)CC1)C2 (configuration not stated) | 130
Cn1ccc(C(=O)N2CCCC2c2ccc3c(c2)OCCO3)cc1=O (configuration not stated) | 4.386
CCS(=O)(=O)N(C)C1CCN(C(=O)c2ccc(Cl)cc2)CC1 | -4.195
CCN(Cc1ccoc1)C(=O)Nc1ccccc1CN(C)C(C)=O | -2.695

From ChEMBL document CHEMBL3988442, “University of Dundee, Small-Polar-MMV Screening Library” (2021)
